Screening data: PubChem BioAssay, National Center for Advancing Translational Sciences (NCATS)
Rows were chosen to be rich in hits. Some 8.8% of all compounds tested hit in one or more screens of this group.
HT1080 IDH1KD tx – qHTS for induction of synthetic lethality in tumor cells producing 2HG: qHTS for the HT-1080-IDH1KD cell line | 2% of 360,000 active | Potency, µM (series often up to 46.1 µM), inactives show at the top dose activity, negative = toxicity, hits mostly cytotoxic | HT-1080 IDH1 knockdown viability, ATP luminescence, 48 h;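 further: potency means the concentration at half of the fitted maximal effect; 0% = DMSO wells and -100% = cell-free medium wells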
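Viability of IDH1-knockdown HT-1080 fibrosarcoma cells was assessed by CellTiter-Glo after 48 h at 37 °C with titrated compound; concentration-effect curves were classified by fit quality and response size.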
KB-V1 MDR tox – qHTS assay for MDR1-selective chemotherapeutics: Primary screen using the drug-selected MDR subline cells KB-V1; Potency, µM (doses to about 46.1 µM), hits mostly cytotoxic; AID 1347076, 2019; KB-V1 MDR cells viability, CellTiter-Glo, 72 h; 3.4% of 400,000 active; further: potency means the concentration at half of the fitted maximal effect; nearly all actives have a fitted effect of over 60% in size
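Drug-selected KB-V1 cells, grown in DMEM lacking phenol red with 10% FBS, receive compound titrations; after three days at 37 degrees C, surviving cell ATP is quantified by CellTiter-Glo luminescence and responses normalized and curve-fitted.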
IL1B secr inh – qHTS for Inhibitors of Inflammasome Signaling: IL-1-beta AlphaLISA Primary Screen. THP-1 LPS/ATP IL-1B secretion, AlphaLISA, 16 h; stronger effect = lower value. 4.7% of 360,000 active. activity change, % at 57.5 µM; in the data active means activity change below about -50%; inconclusive means mostly about -30% to -49%
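THP-1 cells pretreated 1 hr with compounds (up to 57.5 uM final), then stimulated with LPS (250 ng/mL final) plus ATP (1.25 mM final); secreted IL-1B measured by AlphaLISA after 16 hr, decreased signal indicating inhibition.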
KB-3-1 cytotox – qHTS assay for MDR1-selective chemotherapeutics: Primary screen using the parental adenocarcinoma cell KB-3-1 | KB-3-1 viability, CellTiter-Glo ATP luminescence, 72 h | Potency, µM (highest dose often 46.1 µM), most hits filed as cytotoxic | 1.4% of 400,000 active; further: potency means the concentration at half of the fitted maximal effect; nearly all actives have a fitted effect of over 60% in size
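KB-3-1 cells, DMEM (no phenol red) + 10% FBS; compound by pin transfer, 72 h, 37 °C. Readout: CellTiter-Glo luminescence after 10 min. Data normalized, curve-fitted.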
HT1080NT lethal – qHTS for induction of synthetic lethality in tumor cells producing 2HG: qHTS for the HT-1080-NT fibrosarcoma cell line | HT-1080-NT fibrosarcoma viability, CellTiter-Glo ATP luminescence, 48 h | Potency, µM (series often up to 46.1 µM), for the others: at the highest dose activity, negative = less viability, most hits filed as cytotoxic | 1.6% of 360,000 active | AID 686970, 2013;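 further: NT is the 2HG producing partner of a matched IDH1 knockdown line; potency means the concentration at half of the fitted maximal effect; 0% = DMSO-treated cells and -100% = media-only wells without cells; nearly all actives have a fitted effect of over 55% in size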
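Read-out is CellTiter-Glo luminescence after 10 minutes at room temperature, following 48 hours' compound treatment of HT-1080-NT cells (750 cells/well, RPMI, 5% FBS, 37 degrees C).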
* = called active by the depositor. Unless noted, the call rests on the fitted dose curve; in most records, active means well fitted curve in the direction sought with a large enough effect; inconclusive means small, poorly fitted or top-dose-only effect, or another doubt; inactive means no such curve, though single readings can be large; an effect the other way counts as inactive or inconclusive. Unless noted, on the % scale 0 is the no-effect control and ±100 the full control effect.

What do the screens show for `CCN(CCN(C)C)C(=O)Cn1ncc2c([nH]c3ccc(C)cc32)c1=O`?
KB-V1 MDR tox: inactive; KB-3-1 cytotox: inactive

What do the screens show for `Cc1ccc(-c2cc3cccc[n+]3cc2-c2ccc(C)cc2)cc1`?
HT1080 IDH1KD tx: inconclusive; KB-V1 MDR tox: inactive; IL1B secr inh: -88*; KB-3-1 cytotox: 4.6µM*; HT1080NT lethal: inconclusive

What do the screens show for `O=C(c1ccc([N+](=O)[O-])cc1)N1CCN(Cc2ccccc2[N+](=O)[O-])CC1`?
HT1080 IDH1KD tx: -15%; KB-V1 MDR tox: inactive; IL1B secr inh: -27; KB-3-1 cytotox: inactive; HT1080NT lethal: -11%

How did CCOc1cc(CN2CCN(c3cccc(C(F)(F)F)c3)CC2)ccc1O do in these assays?
HT1080 IDH1KD tx: inconclusive; KB-V1 MDR tox: 16µM*; IL1B secr inh: -15; KB-3-1 cytotox: inactive; HT1080NT lethal: -20%

How did O=C(CCl)NCc1cc(-c2ccc(Cl)cc2)no1 do in these assays?
HT1080 IDH1KD tx: 9.2µM*; KB-V1 MDR tox: inconclusive; IL1B secr inh: -75*; KB-3-1 cytotox: inconclusive; HT1080NT lethal: 12µM*

How did CC1CC(C)(C)NC(=S)N1CCC(=O)NCCc1ccc(Cl)cc1 (configuration not stated) do in these assays?
HT1080 IDH1KD tx: -2%; KB-V1 MDR tox: inconclusive; IL1B secr inh: -9; KB-3-1 cytotox: inactive; HT1080NT lethal: -8%

What do the screens show for `Cc1oc(-c2ccc(C(F)(F)F)cc2)nc1CN(Cc1ccccn1)C[C@@H]1CCC(=O)N1`?
HT1080 IDH1KD tx: -2%; KB-V1 MDR tox: inactive; IL1B secr inh: 18; KB-3-1 cytotox: inactive; HT1080NT lethal: 1%

Results for COc1ccc(CCNC(=S)Nc2ccc(OC)cc2)cc1 ?
HT1080 IDH1KD tx: 10%; KB-V1 MDR tox: inactive; IL1B secr inh: 2; KB-3-1 cytotox: inactive; HT1080NT lethal: 5%

What do the screens show for `COc1ccc(C(CNC(=O)c2oc3ccc(Br)cc3c2C)N2CCCCC2)cc1` (configuration not stated)?
HT1080 IDH1KD tx: 7%; KB-V1 MDR tox: inconclusive; IL1B secr inh: -82*; KB-3-1 cytotox: inconclusive; HT1080NT lethal: 5%

Results for NC(=O)c1ccccc1OCc1nnc(-c2ccccc2Br)o1 ?
HT1080 IDH1KD tx: -6%; KB-V1 MDR tox: 18µM*; IL1B secr inh: 16; KB-3-1 cytotox: inactive; HT1080NT lethal: 0%

What do the screens show for `O=C(Nc1c(C(=O)c2ccccc2)oc2ccccc12)c1cc(=O)c2ccccc2o1`?
KB-V1 MDR tox: inactive; KB-3-1 cytotox: inactive

What do the screens show for `Cc1ccc(C(=O)NCC(=O)N(C)Cc2ccccc2C)s1`?
HT1080 IDH1KD tx: 9%; KB-V1 MDR tox: inactive; IL1B secr inh: -11; KB-3-1 cytotox: inactive; HT1080NT lethal: 18%

How did O=C(Nc1ccc(OC(F)(F)F)cc1)NC1COc2ccccc2C1 (configuration not stated) do in these assays?
KB-V1 MDR tox: inactive; KB-3-1 cytotox: inactive

How did CC(=O)OCC1OC(n2cc(F)c(=O)[nH]c2=O)C(OC(C)=O)C1OC(C)=O (configuration not stated) do in these assays?
HT1080 IDH1KD tx: inconclusive; KB-V1 MDR tox: inactive; IL1B secr inh: 93; KB-3-1 cytotox: inactive; HT1080NT lethal: 3%

How did Cc1cccc(-c2nc(CSCC(=O)N3CCN(c4ccccc4)CC3)c(C)o2)c1 do in these assays?
KB-V1 MDR tox: inactive; KB-3-1 cytotox: inactive

What do the screens show for `CC1CCN(C(=O)c2cc3nc(-c4ccccc4)cc(-c4ccccc4)n3n2)CC1`?
HT1080 IDH1KD tx: 1%; KB-V1 MDR tox: inactive; IL1B secr inh: -55*; KB-3-1 cytotox: inactive; HT1080NT lethal: -5%

Results for Cc1ccc(NC(=O)COC(=O)CN2CCSC2=O)cc1Cl ?
HT1080 IDH1KD tx: 3%; KB-V1 MDR tox: inactive; IL1B secr inh: 8; KB-3-1 cytotox: inactive; HT1080NT lethal: 0%
